Activity change, negative = inhibition, max response and outcome data for nine molecules are collected here from PubChem BioAssay (NCATS).

SMILES strings stand for the structures. Where “and” joins values, the source holds several entries; their conditions need not be identical. Equal entries are not always repeated. Records with an inconclusive call do not appear. Calls of active or inactive are those of the source. Unless noted, calls come from the whole dose curve.

Assay [1] can be described thus: qHTS Assay for Lipid Storage Modulators (AID 1519). For Activity change, negative = inhibition: % is set by controls: 0 for no effect and ±100 for the full control effect. Particulars: Drosophila S3 cells, BODIPY lipid droplet/cell ratio, laser cytometry, cells loaded with oleic acid. An outline of the steps:
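Cells seeded at 5,000 per well were treated with compounds over a concentration series and loaded with oleic acid (400 uM, as added). Lipid droplet fluorescence (488 nm excitation, 500-530 nm channel) was read by laser-scanning cytometry and normalized to 20 uM Triacsin C.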
Background: qHTS replaces the single test concentration by a dilution series.

For assay [2], the target named is alpha-glucosidase (Oryza sativa, rice) (UniProt Q653V4). Kind of assay: Counterscreen for Glucocerebrosidase Inhibitors: qHTS Assay for Rice alpha-Glucosidase at pH 5.0 (AID 997; active = well fitted curve in the direction sought with a large enough effect; an effect the other way counts as inactive or inconclusive;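 note: 0% = full activity with enzyme and -100% = basal without enzyme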). Particulars: rice alpha-glucosidase enzyme activity; series mostly up to 76.9 µM. Put shortly: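 Endpoint fluorogenic assay at pH 5.0: compounds (0.7 nM to 77 uM) titrated against 4 nM rice enzyme and 400 uM 4-MU-alpha-glucoside for 20 min at room temperature; NaOH/glycine stop, read ex 365/em 440 nm, Hill-fitted AC50.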
A general note: A counterscreen serves to expose hits that act by an unwanted route or on another target.

The nature of assay [3]: Cell Viability - LYMP1-002 - Assay at 40 hr (AID 994; active = well fitted curve in the direction sought with a large enough effect; an effect the other way counts as inactive or inconclusive;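 note: 0% = DMSO only and full inhibition = 92 µM tetraoctylammonium bromide; nearly all actives have a fitted effect of over 60% in size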). Particulars: LYMP1-002 lymphoblastoid cell viability; series mostly up to 92.2 µM. Put shortly: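 Cytotoxicity was read as loss of cellular ATP (CellTiter-Glo luminescence) after 40 hr compound exposure at 37 C of 2500 LYMP1-002 lymphoblastoid cells per well. Concentration-response data were fitted with the standard Hill equation to give AC50.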

Assay [4] can be described thus: qHTS Assay for Identification of Small Molecule Inducers of Hypoxia Response (AID 2120; active = well fitted curve in the direction sought with a large enough effect in the signal ratio, with a control signal flat, not every such curve was filed as active; the % refers to the signal ratio; note: 0% is about no effect). Particulars: hypoxia response reporter cells, beta-lactamase ratio readout; series mostly up to 104 µM. An outline of the steps:
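Reporter induction read as the CCF4 blue/green (460nm/530nm) emission ratio after 2.5 h dye loading at room temperature. ME-180 HRE-beta-lactamase cells received titrated compounds for 17 h at 37 degrees Celsius; AC50 values derived.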

Assay [5] in a line: Cytometric Cell-Based qHTS for Inhibitors of the mTORC1 Signaling Pathway in MEF (Tsc2-/-, p53-/-) Cells (AID 2660; active = well fitted curve in the direction sought with a large enough effect; an effect the other way counts as inactive or inconclusive;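 note: percent of cells above a phospho-rpS6 to PI ratio cutoff in each well; plate controls were DMSO for no effect and rapamycin for full effect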). Particulars: mTORC1 pathway cytometry; series mostly up to 38.3 µM. Put shortly:
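Tsc2-/-, p53-/- MEFs (empty vector) exposed to compound 24 h at 37 C, fixed, stained with Alexa-488 anti-phospho-rpS6 Ser235/236 and propidium iodide. Acumen laser scanning; phospho-S6/PI ratio thresholded against 7.5 nM rapamycin, reported as % positive cells.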

Assay [6] in a line: High Content Imaging Cell-Based qHTS for Inhibitors of the mTORC1 Signaling Pathway in MEF (Tsc2-/-, p53-/-) Cells (AID 2666; active = well fitted curve in the direction sought with a large enough effect; an effect the other way counts as inactive or inconclusive;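 note: percent of cells scored positive for phospho-rpS6 Ser235/236 immunostaining by imaging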). Particulars: at 38.3 µM (top of the series). Put shortly: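 MEF Tsc2-/- p53-/- (empty vector), DMEM/10% FBS; cpd 24 h 37 °C; PFA fix, Alexa-488 p-rpS6 S235/236 Ab, Hoechst; imaged; rapamycin-defined inhibition; % positive cells/well.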
Assay [7] is described as follows: High Content Imaging Cell-Based qHTS for Inhibitors of the mTORC1 Signaling Pathway in MEF Cells (AID 2667; active = well fitted curve in the direction sought with a large enough effect; an effect the other way counts as inactive or inconclusive;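 note: Tsc2-/- p53-/- MEFs stably re-expressing wild-type Tsc2 exposed 24 h; plate controls were DMSO wells for no effect and rapamycin control wells for full effect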). Particulars: series mostly up to 38.3 µM. Put shortly: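 Read-out is the share of phospho-rpS6-positive cells per well, from Hoechst-normalized Alexa-488 Ser235/236 staining imaged on IN Cell. Cells: WT Tsc2-expressing Tsc2-/-, p53-/- MEFs exposed to compound for 24 hrs.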

Where [8] appears, read: measured here: cell count channel max response.
Setting [9] is: measured here: lipid channel max response.

As to `CN(N=O)C(=O)N[C@H]1C(O)OC(CO)[C@@H](O)[C@H]1O` (stereo partly specified), the activity change, negative = inhibition in assay [1] (at 57.5 µM (top of the series)) was -2.09% (inactive). Further, the max response in assay [1] (setting [8]) was 10.4%; in assay [1] (setting [9]), 8.35%.
Consider `CC(Cc1ccc(O)c(O)c1)(NN)C(=O)O` (stereo unspecified), for which the activity change, negative = inhibition in assay [1] (at 57.5 µM (top of the series)) is 4.17% (inactive). The max response in assay [1] (setting [8]) amounted to 0.886%; in assay [1] (setting [9]), 8.76%.
Consider `c1coc(CNc2ncnc3nc[nH]c23)c1`, for which the activity change, negative = inhibition in assay [1] (at 25.7 µM (top of the series)) was 1.26% (inactive); in assay [1] (at 57.5 µM (top of the series)) it was 6.17% (inactive). The max response in assay [1] (setting [8]) was -19.4% and 15.6%; in assay [1] (setting [9]) it was -19.1% and 25.8%.
For the molecule `Oc1cc2c(cc1O)C1c3ccc(O)c(O)c3OCC1(O)C2` (stereo unspecified), the activity change, negative = inhibition in assay [1] (at 57.5 µM (top of the series)) is 6.13% (inactive). Besides, the results for the max response in assay [1] (setting [8]) and in assay [1] (setting [9]) were -4.57% and 5.65%, respectively.
Regarding `COc1ccc2c(c1OC)C(=O)OC2[C@H]1c2c(cc3c(c2OC)OCO3)CCN1C` (stereo partly specified), in assay [2], the result was inactive. The activity change, negative = inhibition in assay [1] (at 25.7 µM (top of the series)) is 0.244% (inactive). The max response in assay [1] (setting [8]) was -11.8%; in assay [1] (setting [9]), -9.72%.
Consider `OCC(O)C(O)C(O)CO` (stereo unspecified), for which, in assay [1] (at 57.5 µM (top of the series)), the activity change, negative = inhibition was -0.297% (inactive) and 2.14% (inactive). Besides, the max response in assay [1] (setting [8]) was 13.1% and 19.4%; in assay [1] (setting [9]), 16.9% and 22.3%.
On to `COc1ccc([C@@H]2CNC(=O)C2)cc1OC1CCCC1`, for which, in assay [1] (at 25.7 µM (top of the series)), the activity change, negative = inhibition was -2.44% (inactive). The max response in assay [1] (setting [8]) is -4.18%; in assay [1] (setting [9]), -7.27%.
Regarding `Cc1cc(O)c2c(c1)C(=O)c1cccc(O)c1C2=O`, the result in assay [3] and in assay [4] was inactive. Moreover, the activity change, negative = inhibition in assay [1] (at 57.5 µM (top of the series)) was 5.96% (inactive) and -4.1% (inactive). Moreover, the max response is 3.86% and 2.84% in assay [1] (setting [8]); 13.4% and 1.16% in assay [1] (setting [9]).
Regarding `CN[C@H](CC(C)C)C(=O)N[C@H]1C(=O)N[C@@H](CC(N)=O)C(=O)N[C@@H]2C(=O)N[C@H]3C(=O)N[C@H](C(=O)N[C@H](C(=O)O)c4cc(O)cc(O)c4-c4cc3ccc4O)[C@H](O)c3ccc(c(Cl)c3)Oc3cc2cc(c3O[C@@H]2O[C@H](CO)[C@@H](O)[C@H](O)[C@@H]2O[C@H]2C[C@](C)(N)[C@H](O)[C@H](C)O2)Oc2ccc(cc2Cl)[C@H]1O`, the call in assay [5], in assay [6] and in assay [7] was inactive.
